From PubChem BioAssay (NCATS) come the findings set out here.

Inconclusive results are not listed. A call without a number means that no potency is given here. The source made the active and inactive calls. The call rests on the fitted dose curve.

The nature of the first test: Primary qHTS for inhibitors of MERS-S pseudo-typed particle cell entry (AID 1479149). Further: nearly all actives have a fitted effect of over 60% in size. The note with it: MERS-S pseudotyped particle entry, luciferase; series mostly up to 57.1 µM.
As to `Oc1ccc(C(O)CNCCCCCCNCC(O)c2ccc(O)c(O)c2)cc1O` (stereo not drawn), the Potency result is “inactive”.
On the same count and under the same terms, the entry for `CNC1CCCN(c2c(F)cc3c(=O)c(C(=O)O)cn(C4CC4)c3c2OC)C1` (stereo not drawn) is “inactive”; for `COC(=O)Nc1nc2ccc(Sc3ccccc3)cc2[nH]1` it is “inactive”.
On to `CC1(C)[C@H](C(=O)O)N2C(=O)C[C@H]2S1(=O)=O`, for which the Potency result was “inactive”.
The same measure, in the same setting: the entry for `CC(O)Cn1cnc2c1c(=O)n(C)c(=O)n2C` (stereo not drawn) is “inactive”; for `O=C(O)CCNC(=O)c1ccccc1` it is “inactive”; for `COc1ccccc1N1CCN(CCCNc2cc(=O)n(C)c(=O)n2C)CC1` it is “inactive”.
With `CC(=O)CCC(=O)O`, the Potency entry was “inactive”.
On the same count and under the same terms, then `Nc1nc2ncc(CNc3ccc(C(=O)N[C@@H](CCC(=O)O)C(=O)O)cc3)nc2c(=O)[nH]1`, with “inactive”.
Same read-out and setting: then `Cc1c(C(=O)NN2CCCCC2)nn(-c2ccc(Cl)cc2Cl)c1-c1ccc(Cl)cc1`, with “inactive”.
As to `CN(C)C(=O)Oc1cccc([N+](C)(C)C)c1`, the Potency result was “inactive”.
On the same count and under the same terms, then `Cc1ccc(C(C)OC(=O)C2(C)CCC(C(=O)O)C2(C)C)cc1` (stereo not drawn), with “inactive”; and `CC(=O)N(CC(=O)N(C)C)c1ccccc1`, with “inactive”.
Take `O=C1OC2(c3ccc(O)cc3Oc3cc(O)ccc32)c2ccccc21`: the Potency entry is “inactive”.
Still for that read-out and setting: then `O=[N+]([O-])c1nccn1CO[C@@H](CO)[C@H](O)CO`, with “inactive”.

A further test is described as follows: Primary qHTS for Vero E6 cytotoxicity: counterscreen for inhibitors of SARS-S pseudo-typed particle cell entry (AID 1479150). The settings on record: cell viability; series mostly up to 57.1 µM.
Regarding `C/C(=C(\CCOP(=O)(O)O)SC(=O)c1ccccc1)N(C=O)Cc1cnc(C)nc1N`, the outcome was “inactive [at 5.34 µM]”.
Turning to `NCC1CCC(C(=O)Oc2ccc(CCC(=O)O)cc2)CC1` (stereo not drawn), the Potency entry was “inactive”.
For the compound `CC[N+]1(CC)CCC(=C(c2ccccc2)c2ccccc2)C1C` (stereo not drawn), the Potency entry was “inactive”.
In the case of `CCCn1cnc2c1c(=O)n(CCCCC(C)=O)c(=O)n2C`, the Potency entry is “inactive”.
With `CCCCCOc1ccc(C2SC(=O)NC2=O)cc1OCC` (stereo not drawn), the Potency entry was “inactive”.
For `CC1=C(CC(=O)O)c2cc(F)ccc2/C1=C\c1ccc(S(C)=O)cc1` (stereo not drawn), the Potency result is “inactive”.
With `COc1ccc2c(c1)c(CC(=O)OCC(=O)O)c(C)n2C(=O)c1ccc(Cl)cc1`, the Potency entry is “inactive”.
Still for that read-out and setting: the entry for `Cc1c(C)c2c(c(C)c1OC(=O)CCC(=O)OCCO)CC[C@@](C)(CCC[C@H](C)CCC[C@H](C)CCCC(C)C)O2` is “inactive”; for `CCCc1ncc(C[n+]2ccccc2C)c(N)n1` it is “inactive”; for `Nc1c2c(nc3ccccc13)CCCC2` it is “inactive”.
Consider `CSc1ccc(C(=O)c2[nH]c(=O)[nH]c2C)cc1`, for which the Potency result is “inactive”.
As to `CC(=O)OCC(=O)[C@@]12N=C(C)O[C@@H]1C[C@H]1[C@@H]3CCC4=CC(=O)C=C[C@]4(C)[C@H]3[C@@H](O)C[C@@]12C`, the Potency result is “inactive”.
Still for that read-out and setting: then `CCCOc1ccc2nc(NC(=O)OC)[nH]c2c1`, with “inactive”; and `NC(N)=NC(=O)c1nc(Cl)c(N)nc1N`, with “inactive”.
As to `CC(C)(C)C(=O)C(Oc1ccc(Cl)cc1)n1ccnc1` (stereo not drawn), the Potency result is “inactive”.
The same measure, in the same setting: then `C[C@]1(Cn2ccnn2)[C@H](C(=O)O)N2C(=O)C[C@H]2S1(=O)=O`, with “inactive”; and `CN(C)[C@@H]1C(=O)C(C(=O)NCN2CCCC2)=C(O)[C@@]2(O)C(=O)C3=C(O)c4c(O)cccc4[C@@](C)(O)C3C[C@@H]12` (stereo partly drawn), with “inactive”; and `CCNC(=O)NCCCOc1cccc(CN2CCCCC2)c1`, with “inactive”.
On to `CCOCC(O)COc1ccc(NC(=O)CC[S+](C)C)cc1` (stereo not drawn), for which the Potency result is “inactive”.
For `CCOC(=O)OC(C)OC(=O)[C@@H]1N2C(=O)[C@@H](NC(=O)[C@H](N)c3ccccc3)[C@H]2SC1(C)C` (stereo partly drawn), the Potency entry is “inactive”.
The same measure, in the same setting: then `COc1ccc2c(c1OC)C(=O)O[C@@H]2[C@H]1c2c(cc3c(c2OC)OCO3)CCN1C`, with “inactive”.
Turning to `CC1(C)[C@@H](OC(=O)CCC(=O)O)CC[C@]2(C)[C@H]3C(=O)C=C4[C@@H]5C[C@@](C)(C(=O)O)CC[C@]5(C)CC[C@@]4(C)[C@]3(C)CC[C@@H]12`, the Potency entry was “inactive”.
Turning to `CC(C)c1cc2c(cc1S(=O)(=O)O)[C@@]1(C)CCC[C@@](C)(C(=O)O)[C@@H]1CC2`, the Potency result was “inactive”.
The same measure, in the same setting: the entry for `Oc1ccc(C(O)CNCCCCCCNCC(O)c2ccc(O)c(O)c2)cc1O` (stereo not drawn) is “inactive”; for `CNC1CCCN(c2c(F)cc3c(=O)c(C(=O)O)cn(C4CC4)c3c2OC)C1` (stereo not drawn) it is “inactive”.
Consider `COC(=O)Nc1nc2ccc(Sc3ccccc3)cc2[nH]1`, for which the Potency result is “inactive”.
Same read-out and setting: then `CC1(C)[C@H](C(=O)O)N2C(=O)C[C@H]2S1(=O)=O`, with “inactive”.
Same read-out and setting: then `CC(O)Cn1cnc2c1c(=O)n(C)c(=O)n2C` (stereo not drawn), with “inactive”.
As for `O=C(O)CCNC(=O)c1ccccc1`, the Potency entry was “inactive”.
With `COc1ccccc1N1CCN(CCCNc2cc(=O)n(C)c(=O)n2C)CC1`, the Potency entry is “inactive”.
For the compound `CC(=O)CCC(=O)O`, the Potency result was “inactive”.
Same read-out and setting: then `Nc1nc2ncc(CNc3ccc(C(=O)N[C@@H](CCC(=O)O)C(=O)O)cc3)nc2c(=O)[nH]1`, with “inactive”; and `Cc1c(C(=O)NN2CCCCC2)nn(-c2ccc(Cl)cc2Cl)c1-c1ccc(Cl)cc1`, with “inactive”.
